# Screen size: about 360,000 compounds; about 25,000 (6.9%) were called active. Inconclusive results (about 9%) are left out. This is one part of a sample in which actives are shown more often than they occur. Unmarked numbers belong to inactive results. Calls follow the shape of the dose curve; as a rule, active = well fitted inhibition curve with a large enough effect; inconclusive = small, poorly fitted or top-dose-only effect; inactive = flat fitted curve, though single readings scatter.
# Target: Luciferin 4-monooxygenase (Photinus pyralis) (UniProt P08659)
# Sequence (P08659 whole entry, looked up): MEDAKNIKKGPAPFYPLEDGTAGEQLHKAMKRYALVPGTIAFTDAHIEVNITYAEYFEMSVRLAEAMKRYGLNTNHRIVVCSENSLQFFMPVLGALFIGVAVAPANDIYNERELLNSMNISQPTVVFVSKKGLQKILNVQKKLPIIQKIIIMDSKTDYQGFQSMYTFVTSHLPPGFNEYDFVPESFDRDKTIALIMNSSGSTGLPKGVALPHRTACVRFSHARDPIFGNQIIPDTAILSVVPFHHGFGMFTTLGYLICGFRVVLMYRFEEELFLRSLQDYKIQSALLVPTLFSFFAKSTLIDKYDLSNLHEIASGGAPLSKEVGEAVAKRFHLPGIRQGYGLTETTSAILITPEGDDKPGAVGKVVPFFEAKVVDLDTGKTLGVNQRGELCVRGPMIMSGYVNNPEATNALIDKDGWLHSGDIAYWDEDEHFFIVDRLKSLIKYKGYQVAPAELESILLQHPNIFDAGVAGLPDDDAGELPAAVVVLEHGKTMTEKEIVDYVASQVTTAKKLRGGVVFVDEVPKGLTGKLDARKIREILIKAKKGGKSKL
# Assay: qHTS profiling assay for firefly luciferase inhibitor/activator using purifed enzyme and Km concentrations of substrates (counterscreen for miR-21 project); also: nearly all actives have a fitted effect of over 55% in size;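 as to activity change, negative = inhibition: plate controls were vehicle for no effect and reference inhibitor for full effect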
# Conditions: purified FLuc, luminescence inhibition; series mostly up to 57.5 µM; activity change, negative = inhibition: at the top concentration
# In short: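 Biochemical qHTS of compounds, final roughly 60 µM downward over six points, against 10 nM purified firefly luciferase using Km concentrations of substrates (10 uM D-luciferin, 10 uM ATP) in Tris acetate pH 7.5 buffer; luminescence output.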
# Potency is read from the fitted curve at half-maximal effect.
Compound,"activity change, negative = inhibition [%]",Potency
O=C(NC(=S)Nc1cccc(-c2ccc(CO)o2)c1)c1cccs1,,19 µM (active)
COc1ccc2nc(NC(=O)NC3CCCCC3)sc2c1,,9.53 µM (active)
COc1ccc(C)cc1Nc1nc(C)nc2c1oc1ccccc12,1.78,
O=C(CCc1ccccc1)Nc1ncc([N+](=O)[O-])s1,,15.1 µM (active)
Cc1ccc(Cl)c(NC(=O)CN2CCN(C=O)CC2)c1,-0.796,
Nc1ccc(C(=O)NCc2ccccc2)cc1,-5.23,
COc1ccc(NC(=O)CSc2nccn2Cc2ccc3c(c2)OCO3)cc1,-10.3,
CC1=C(C(=O)Nc2ccccc2)C(c2cccs2)C(C#N)=C(SCC#N)N1 (stereo not drawn),3.23,
COc1cccc(/C(C)=N/Nc2ncc(Cl)cc2Cl)c1,,19 µM (active)
CCCC12CN3CC(CCC)(CN(C1)C3c1c[nH]c3ccc(OC)cc13)C2=O (stereo not drawn),-1.95,
CCn1c(SCC(=O)N/N=C/C=C/c2ccccc2[N+](=O)[O-])nnc1-c1ccccc1,-1.86,
Cc1ccc(Cc2nc(-c3cccc(C)c3)no2)cc1,,10.7 µM (active)
Cc1ccc(C(=O)N/C(=C/c2ccco2)C(=O)NCCc2c[nH]c3ccccc23)cc1C,,10.7 µM (active)
Cc1nn(-c2ccc(F)cc2)c(-n2cccc2)c1C(=O)N1CCN(c2ccccc2)CC1,4.26,
CCOc1ccc(NC(=O)c2cnn(-c3ccccc3)c2-n2cccc2)cc1,-19.4,
N#CCN(C(=O)COC(=O)C1CC2CCCC(C1)C2=O)c1ccccc1 (stereo not drawn),0.412,
Cc1cccc(-c2nc(CS(=O)CC(=O)NC(C)CCc3ccccc3)c(C)o2)c1 (stereo not drawn),-2.47,
Cc1nn2c(=O)cc(COC(=O)c3ccccc3NC(=O)COc3ccccc3C)nc2s1,-6.91,
Cc1ccc(N2CC(c3nnc(Cc4ccccc4Cl)o3)CC2=O)cc1 (stereo not drawn),3.35,
CN(Cc1cccnc1)C(=O)c1cc(COc2ccc3ncccc3c2)on1,-5.81,
COC(=O)c1ccc(Cn2c(SCC(=O)N(C)c3ccccc3)nc3ccccc32)cc1,-16.2,
CN(CC#CCC(c1ccccc1)c1ccccc1)C(C)(C)C,0.573,
O=C(c1ccc2c(c1)N(Cc1ccccc1)C(=O)c1ccccc1S2(=O)=O)N1CCCC1,-5.91,
Cc1ccc2c(CN3CCN(S(=O)(=O)c4ccccc4C(F)(F)F)CC3)cc(=O)oc2c1,-1.82,
CC1=CC(=C(C#N)c2nc3ccccc3s2)C=C(C)N1c1ccc(F)cc1F,,1.35 µM (active)
Cc1ccc(CN2C(=O)SC(Nc3ccccc3)C2=O)cc1 (stereo not drawn),-11.1,

Compound,"activity change, negative = inhibition [%]",Potency
Cc1ccc(-c2cn3c(n2)sc2cc(C(=O)NCCCc4ccccc4)ccc23)cc1,-7.52,
CCOC(=O)C1CCCN(C(=O)c2ccc(-n3ccc4ccccc43)s2)C1 (stereo not drawn),-16.1,
C=CCNC(=S)N1CCN(CCN=Cc2c(C)[nH]n(-c3ccc([N+](=O)[O-])cc3)c2=O)CC1,-6.74,
Cc1cccc(NC(=O)Cn2nc(-c3ccc(Cl)cc3)c3ccccc3c2=O)c1,-1.34,
CN(C(=O)COC(=O)c1ccc(Br)o1)c1c(N)n(Cc2ccccc2)c(=O)[nH]c1=O,-17,
Cc1ccccc1NC(=O)Cn1cc(C(=O)c2cccs2)c2ccccc21,-10.7,
Cc1ccc2[nH]c(=O)c(CC(=O)O)c(-c3ccccc3)c2c1,-8.3,
COC(=O)c1ccc(OC(=O)c2cnccn2)cc1,-6.6,
CCc1nc2cccnc2n1-c1ccc(CC(=O)Nc2c(C)cccc2C)cc1,-0.458,
N#Cc1nc(/C=C/c2ccc(F)cc2)oc1NC1CCCCC1,5.61,
Cc1nn(Cc2ccc(Cl)cc2)c(Cl)c1/C=N/NC(=O)CNc1ccccc1F,0.928,
Nc1c(Cl)cc(-c2csc(N3CCCC3c3nc4cc(Cl)c(Cl)cc4n3CCOCCO)n2)cc1Cl (stereo not drawn),-2.84,
CC1=NNC(=O)C1CCC(=O)N/N=C\c1ccc(Cl)c(Cl)c1 (stereo not drawn),-6.92,
CCc1ccc(CNC(=O)c2cc3c(=O)n(CC)c4ccccc4c3s2)cc1,1.5,
O=C(/C(=C/c1cccc(Cl)c1)c1nc2ccccc2[nH]1)c1ccccc1,-8.51,
CCC(=O)Nc1ccc(-c2ccc(N3CCCCC3)nn2)cc1,,12 µM (active)
COc1cc(/C=N\NC(=O)c2nonc2N)c(OC)cc1Br,-2.25,
O=c1cc2nc(-c3ccccc3)nc(SCCOc3ccc(Cl)cc3)n2[nH]1,-13,
O=C(CO/N=C/c1ccc(OC(F)F)cc1)NCc1ccc(F)cc1,-10.7,
c1ccc2c(c1)C(=NC1CCCCC1)NC2=NC1CCCCC1,1.79,
Cc1c(C)n(Cc2ccc(Cl)cc2)c2ccc(C(=O)N3CCN(c4ccccc4F)CC3)cc12,-5.91,
COc1cc(OC)cc(C(=O)Nc2cc3nn(-c4ccccc4)nc3cc2Cl)c1,,5.36 µM (active)
CN(C)CCn1c(=S)[nH]c2ccc(Cl)cc2c1=O,-0.113,
CC(=NCC1CCCO1)c1c(O)[nH]c(=O)[nH]c1=O (stereo not drawn),2.32,
COc1cc(C#Cc2ccc3cc(CCCO)oc(=O)c3c2)cc(OC)c1,,4.78 µM (active)
CN(CCOc1ccccc1)C(=O)c1cc(COc2c(F)cccc2F)on1,-13.6,

Compound,"activity change, negative = inhibition [%]",Potency
O=C(Cc1ccccc1)NCC1OCCc2ccccc21 (stereo not drawn),5.57,
O=C(c1cc(-c2ccc(O)cc2)on1)N1CCOCC1,,9.53 µM (active)
CCOCCn1ccc2c(OCC(=O)NCc3ccc(C)cc3)cccc2c1=O,-7.32,
Cn1c(=O)sc2cc(NS(=O)(=O)c3ccc(C(C)(C)C)cc3)ccc21,-2.52,
Cc1ccc(-n2c(C)nnc2SCC(=O)NC2CC2)cc1,-4.89,
CC1CCc2c(sc3nc4n(c(=O)c23)CCS4)C1 (stereo not drawn),,21.3 µM (active)
Cc1ccccc1-c1nc(CS(=O)(=O)CC(=O)Nc2cc(Cl)cc(Cl)c2)c(C)o1,-16,
CCCCn1c(CNC(=O)C23CC4CC(CC(C4)C2)C3)nnc1SCC(=O)Nc1ccc(C)cc1,-12.5,
O=C1N(Cc2ccc3c(c2)OCO3)c2ccccc2C1(O)c1c[nH]c2ccccc12 (stereo not drawn),3.13,
COC(=O)Cc1csc(Nc2c(C)n(C)n(-c3ccccc3)c2=O)n1,0.205,
O=C1CC(NNc2ccccc2)C(=O)N1c1cccc(Cl)c1 (stereo not drawn),-17.8,
CCOc1ccc(-c2cc3nc(C4CCN(C(=O)OC(C)(C)C)CC4)c(C(=O)Nc4cccc(CC)c4)cn3n2)cc1,-9.38,
COc1ccc(-n2c(=O)c3sc4ccccc4c3n(CC(=O)Nc3cccc(C)c3)c2=O)cc1,-12.3,
CC(C)c1c(C(=O)N/N=C/c2ccc(-c3ccccc3)cc2)nnn1-c1nonc1N,0.559,
O=C(NCCS(=O)(=O)N1CCN(c2ccc(F)cc2)CC1)c1ccc2c(c1)OCO2,0.656,
CC(=O)c1ccc(N2CCN(CC(O)c3ccccc3)CC2)cc1 (stereo not drawn),4.54,
O=C(NC(=O)c1ccccc1N1CCCCC1)Nc1ccc(Br)cc1,-6.23,
Cc1ccc(OCCCC(=O)Nc2ccc(N3CCOCC3)cc2)cc1,-2.1,
O=C(CSc1oc(-c2ccco2)nc1S(=O)(=O)c1ccc(Cl)cc1)c1ccccc1,1.52,
O=C(c1cc(-c2cccs2)on1)N1CCCCC1,,23.9 µM (active)
CCOC(=O)C1(CCOC)CCN(Cc2cc3ccccc3s2)CC1,-3.36,
Cc1nn(-c2ccccc2)c(C)c1/C=N/NC(=O)CSc1nc2ccccc2c(=O)n1-c1ccccc1,0.0642,
CCCCC(=O)Nc1ccc2c(c1)OCCO2,,21.3 µM (active)
O=C(NCCS(=O)(=O)N1CCN(c2ccc(F)cc2)CC1)c1ccccc1Br,-0.513,
Cc1nc2ccccc2nc1N/N=C/c1ccc(O)cc1O,,12 µM (active)
O=C(c1ccco1)n1nc(-c2ccc(Cl)cc2)nc1NCc1ccccc1,-15.5,

Compound,"activity change, negative = inhibition [%]",Potency
CC(C)(C)C(=O)Nc1ccc(-c2cn3cccnc3n2)cc1,,7.57 µM (active)
CCCC(=O)N1CCN(c2nc3c(OC)ccc(C)c3s2)CC1,-13.8,
O=[N+]([O-])c1ccccc1NCc1ccccc1Cl,-11.8,
CCOc1ccc(CCNC(=O)Cn2nc(CC)n3c(cc4sc(CC)cc43)c2=O)cc1OCC,-5.54,
COc1ccc([C@H]2CC(=O)C=C(c3ccc(OC(F)(F)F)cc3)C2)cc1OC,-0.992,
COc1ccc(N=Cc2c(O)[nH]c3ccccc23)cc1OC,,15.1 µM (active)
CCN(CC)CCn1c2c(c(SCC(=O)Nc3nc4ccccc4s3)nc1=O)CCCC2,-1.18,
COc1ccccc1CNC(=O)CS(=O)(=O)c1cccc2nsnc12,3.65,
COc1ccc(-n2cnnc2SCC(=O)Nc2cccc(S(N)(=O)=O)c2)cc1,1.34,
C/C(=N\NC(=O)c1ccc2ccccc2c1)c1cccnc1,,19 µM (active)
CN(Cc1ccccc1)C(=O)c1cn(C)c2ccc(S(=O)(=O)N(C)C3CCCCC3)cc2c1=O,-2.07,
O=C(Nc1ccc2c(c1)OCCO2)c1cnccn1,,12 µM (active)
O=C(O)c1ccc(/C=C2\SC(=S)N(NC(=O)c3ccc(Br)cc3)C2=O)cc1,-14.6,
CC(=O)Nc1ccc(NC(=O)CSc2nnc3c4cc(Br)ccc4n(C)c3n2)cc1,0.306,
COc1cccc(C(=O)CC(=O)C(=O)Nc2ccc([N+](=O)[O-])cc2C)c1,-0.0338,
CC1=NNC(=O)C1CCC(=O)N/N=C\c1cccc(Cl)c1 (stereo not drawn),5.5,
Cn1c(NC(=O)c2ccc3c(c2)OCO3)cc(=O)n(C)c1=O,0.456,
COc1cc(OC)c(/C=N/NC(=O)c2ccc([N+](=O)[O-])cc2)cc1Br,-14.7,
Cc1nn(Cc2ccc(F)cc2)c(C)c1NC(=O)c1cc(CC(C)C)on1,-4.75,
O=C(NNC1=NCCC1)c1cccc(S(=O)(=O)N2CCCCC2)c1,-1.3,
CCOC(=O)c1ccc(NC(=O)CNC(=O)c2ccco2)cc1,0.021,
COc1ccccc1NC(=O)c1cc(C2CC2)nc2c1c(C)nn2-c1ccc(C)cc1,2.95,
O=C(CSc1nnc2ccccn12)c1ccccc1,,23.9 µM (active)
O=C(Nc1c(C(=O)N2CCN(c3ccc(F)cc3)CC2)oc2ccccc12)c1ccco1,-7.89,
Cc1cccn2c(=O)c(C(=O)NC(C)c3ccccc3)cnc12 (stereo not drawn),-2.31,

# Source: PubChem BioAssay AID588342 (National Center for Advancing Translational Sciences (NCATS), 2011)
